# Laboratory results taken from the supplement of paper PMC6555819.
# What was measured:
# Test in all cases: PBM binding z-score (relative to random genomic background probes); higher = stronger binding; sequences stand for … in GC…GCGATTGACAGCGTAGAATGAAGG
# [1] = tested on: FXR:RXRa (NR concentration 270 nM, RXRa partner concentration 90 nM)
# How it was run: (§1)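 Scanned fluorescence from custom Agilent 4×180K protein-binding microarrays was regression-normalized. Binding z-scores use random background probes as reference. Ligand-free nuclear receptor dimers were incubated on the arrays for 1 h and detected with antibodies against each partner (one per run).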
# [2] = tested on: LXRa:RXRa (NR concentration 270 nM, RXRa partner concentration 90 nM)
# How it was run: as §1
# [3] = tested on: LXRa homodimer (NR concentration 270 nM)
# How it was run: as §1
# [4] = tested on: LXRb:RXRa (NR concentration 270 nM, RXRa partner concentration 90 nM)
# How it was run: as §1
# [5] = tested on: LXRb homodimer (NR concentration 270 nM)
# How it was run: as §1
# [6] = tested on: PPARa:RXRa (NR concentration 270 nM, RXRa partner concentration 90 nM)
# How it was run: as §1
# [7] = tested on: PPARg:RXRa (NR concentration 180 nM, RXRa partner concentration 90 nM)
# How it was run: as §1
# [8] = tested on: PPARg:RXRa 270nM:90nM, anti-RXR (NR concentration 270 nM, RXRa partner concentration 90 nM)
# How it was run: as §1
# [9] = tested on: PPARg:RXRa 30nM:10nM, anti-RXR (NR concentration 30 nM, RXRa partner concentration 10 nM)
# How it was run: as §1
# [10] = tested on: PPARg:RXRa 90nM:30nM, anti-RXR (NR concentration 90 nM, RXRa partner concentration 30 nM)
# How it was run: as §1
# [11] = tested on: PPARg:RXRa DBDmut IVT, anti-RXR (DBD mutation: RXRa K156A/R161A, NR concentration 270 nM, RXRa partner concentration 90 nM)
# How it was run: as §1
# [12] = tested on: PPARg:RXRa IVT, anti-PPARg (NR concentration 270 nM, RXRa partner concentration 90 nM)
# How it was run: as §1
# [13] = tested on: PPARg DBDmut:RXRa IVT, anti-PPARg (DBD mutation: PPARg1 K132A/R137A, NR concentration 270 nM, RXRa partner concentration 90 nM)
# How it was run: as §1
# [14] = tested on: PPARg DBDmut IVT, anti-PPARg (DBD mutation: PPARg1 K132A/R137A, NR concentration 270 nM)
# How it was run: as §1
# [15] = tested on: PPARg homodimer (NR concentration 180 nM)
# How it was run: as §1
# [16] = tested on: PXR:RXRa (NR concentration 270 nM, RXRa partner concentration 90 nM)
# How it was run: as §1
# [17] = tested on: PXR homodimer (NR concentration 270 nM)
# How it was run: as §1
# [18] = tested on: RARa:RXR (NR concentration 270 nM, RXRa partner concentration 90 nM)
# How it was run: as §1
# [19] = tested on: RARa homodimer (NR concentration 270 nM)
# How it was run: as §1
# [20] = tested on: RARb:RXRa (NR concentration 270 nM, RXRa partner concentration 90 nM)
# How it was run: as §1
Sequence,PBM binding z-score [1],PBM binding z-score [2],PBM binding z-score [3],PBM binding z-score [4],PBM binding z-score [5],PBM binding z-score [6],PBM binding z-score [7],PBM binding z-score [8],PBM binding z-score [9],PBM binding z-score [10],PBM binding z-score [11],PBM binding z-score [12],PBM binding z-score [13],PBM binding z-score [14],PBM binding z-score [15],PBM binding z-score [16],PBM binding z-score [17],PBM binding z-score [18],PBM binding z-score [19],PBM binding z-score [20]
CCGACTGGGGCAAAGGTTACCATGCTCAGTACGA,1.68,1.51,-0.384,1.97,-0.983,5.76,11,9.85,11.5,11.4,4.91,6.34,0.168,-0.503,1.36,2.28,-0.702,4.09,-0.847,2.63
CCTACTGGGCCACGTAAGGTCATTGATTCAGTGA,3.42,5.12,3.52,3.3,-0.468,3.47,3.29,3.76,0.808,2.54,5.56,5.43,0.00703,-0.733,1.14,4.38,1.49,3.25,0.62,3.02
GCTGCTAGGTCAACTGATGGTGAGCTAAAGCTCG,4.47,2.63,-0.169,1.71,-0.179,3.57,2.57,3.02,0.564,2.06,5.09,4.15,-0.747,-0.586,1.16,1.22,-0.899,2.11,-0.283,4.28
TTACCAAGGTGAAAGGTCGGTGATGCACGCCTTG,2.27,1.8,-0.377,1.34,-0.609,4.27,7.36,6.88,6.6,7.95,2.41,4.51,1.85,0.075,1.26,2.17,-0.356,3.77,-0.0129,2.65
ATCGAAACGTCGTGAGGTGAGTATACAGAAAGGC,-0.206,-0.348,-0.532,-0.359,-0.538,-0.0386,0.851,-0.286,-0.051,0.0788,-0.959,0.149,1.07,-0.047,-0.199,-0.306,-0.433,0.0512,-0.494,-0.0846
CCTTACGGGTCAAGGTTGTAGCACGGGTGGTACG,4.89,3.37,-0.181,2.48,-0.0387,4.68,4.01,4.21,1.2,3,0.974,3.06,0.572,-0.462,1.93,2.61,-0.423,3.82,-0.14,3.86
ACTAGCAGGCCAAGGGTGACTCAAGATTAGTCCG,-0.498,-0.205,-0.435,-0.119,-1,2.13,4.45,5.29,3.6,5.35,0.931,1.84,-0.0543,-0.633,-0.412,-0.0749,-0.354,0.264,-0.894,0.8
CCTTACGGGTCCCTGACAGGTTATAGCATTTGGA,-0.274,-0.086,0.128,-0.0575,-0.647,0.0699,0.112,-0.345,-0.32,-0.402,-0.486,-0.544,-1.04,-1.23,0.149,-0.106,-0.274,-0.0622,0.466,0.205
CCTACTGTGCCATTCAGAGGTCATTGATCATATG,2.84,4.75,6.87,4.59,1.67,3.96,1.74,2.71,0.936,1.83,3.76,3.54,0.945,0.536,2.73,4.89,2.63,4.4,1.62,3.08
CGAACTAGGTCATCGAGGACAGTGAATACATTGA,4.22,2.59,0.3,1.9,-0.0709,4.86,7.79,6.42,4.26,6.2,8.15,8.47,2.12,2.09,1.73,2.62,2.57,2.26,0.951,4
TCTAGTTGGTGACGGAGGTCACACACGACGGGTA,2.59,3.03,1.85,2.9,0.435,3.65,2.52,3.45,3.36,3.36,1.77,3.08,0.76,0.756,2.31,3.78,0.917,3.78,0.681,3.36
ATCTCTAGGTAACAAGGTCAGTGAAAGAGAGGAC,1.72,1.92,0.814,1.9,1.16,3.22,3.64,3.84,1.54,3,4.43,4.75,1.63,1.14,2.4,1.98,1.12,2.3,1.5,3.07
TCTAGTTGGTCGCGGAGGTCACACACGACGGGTA,2.99,3.17,2.21,2.94,0.671,3.61,2.02,3.04,2.94,2.83,1.54,2.37,0.402,0.328,2.9,4.16,1.42,4.39,1.29,3.38
CGTCCAAGGTCAATGCTAGGCCAGTGAAAGCATT,6.44,4.55,0.299,3.51,0.207,4.74,3.02,4.07,1.14,2.82,2.99,3.13,-0.61,-0.971,2.78,3.64,0.593,4.31,0.644,4.96
GCTAGTGGGTCAGTAAAAGGTCACACACCGGTCG,4.47,4.77,4.65,4.61,0.38,5.24,6.44,5.98,3.57,5.34,6.37,6.63,1.17,1.14,6.87,5.62,1.8,7.01,2.96,5.12
AGTCAAAGTTCAGGACGAGGTACCGTAAAGCACG,3.73,3.6,1.07,1.66,0.243,3.21,4.19,4.86,1.63,3.51,-0.264,0.999,-0.0468,-0.427,0.643,2.17,0.824,2.02,0.582,4.34
ATATGTAGGTTACGTCCGGGTCATTCAGGCTATG,2.37,4.62,1.21,3.12,0.722,4.6,5.86,5.24,2.88,4.48,7.35,7.47,4.19,3.42,3.1,3.87,2.03,4.08,0.587,2.47
TATCCTAGGTCAGATCGGGCCAGTATACGCTATA,2.81,3.67,2.41,2.2,1.81,2.49,1.46,2.04,0.691,1.56,2.51,3.41,1.32,1.4,1.11,1.82,0.14,1.8,0.0561,3.33
TAGCCTAGGTCATTCAGGCGCCAGTATAGAAAGC,5.09,3.26,0.555,2.5,0.661,3.35,2.01,2.37,0.32,1.41,1.59,2.61,0.787,-0.107,1.85,1.68,-0.342,2.44,-0.00217,3.56
ATCGAAAAGTCGAAGGTGAGTATACCCACCCGAA,0.0437,-0.18,-0.293,-0.264,-0.243,0.35,0.704,0.332,0.126,0.251,-0.679,0.2,0.0254,0.527,0.0253,-0.258,-0.0858,0.357,0.291,0.417
GCTGCTAGGTTAACTGATGGTCAGCTAAAGCTCG,-0.137,1.44,-0.782,0.138,-0.9,0.846,-0.15,0.209,-0.499,-0.243,2.43,1.36,-1.35,-0.847,-0.127,0.00634,-0.91,0.512,-1.49,1.54
CCTACTGGGCCAATAAGGTCATTGATGCCGATAA,2.84,2.93,1.06,3.03,-0.277,4.04,2.89,3.1,0.789,2.38,3.88,4.4,-0.359,-0.0114,1.04,3.77,3.17,3.56,0.431,3.17
TAGCCTAGGTCATTCAGGGGGCAGTATAGAAAGC,5.76,4.78,2.16,5.66,11,4.6,3.97,4.6,1.89,3.53,2.78,4.86,5.63,7.07,4.21,4.22,1.22,5.41,0.982,4.45
CGTCCAAGGTCACCAGGTCAGTGAAAGCGACGTG,7.52,5.47,1.42,4.08,0.282,6.01,7.61,6.88,3.48,5.87,4.53,5.56,0.432,-0.2,5.06,5.13,1.21,6.39,2.58,5.42
CCTAGTTGGTCAAGGTCACACATGCTATAGGTAC,3.87,3.69,2.25,3.88,0.901,4.01,3.24,3.69,1.38,2.96,2.61,3.82,1.11,1.14,3.65,4.24,2.57,4.11,2.64,4.14
CAAACTAGGTCACGAAAGGTCAAAGCCGAATGAC,7.72,8.31,8.03,7.21,2.38,6.89,10.6,8.43,7.38,8.99,8.59,8.71,2.62,1.68,7.54,6.89,3.03,7.57,4.36,5.74
ATCTAAAGGTCGAAGGTGAGTATACCCACCCGAA,4.51,4.47,0.846,3.2,1.12,4.71,5.11,5.19,2.76,4.36,0.448,2.65,1.07,0.686,1.22,2.87,0.401,4.15,0.981,3.76
CCTACTGGGCCACGAAAGGTCCTTGATTCAGTGA,-0.183,-0.157,-0.498,-0.372,-0.947,1.21,1.24,1.23,-0.391,0.635,5.26,4.89,-0.745,-0.678,-0.351,-0.149,-0.492,0.131,-0.655,0.686
TTACCAAGGTGACCTGAGGTCGTTGATCCAACTC,3.01,5.21,3.22,3.72,-0.159,3.47,1.7,2.13,0.705,1.34,1.69,2.92,0.109,-0.145,1.47,5.57,1.38,3.89,-0.101,2.5
